From ChEMBL document CHEMBL1961873, “Compounds: GSK PKIS; Assays: Nanosyn kinase panel” (2012) come the findings set out here.

Each structure is given as a SMILES string.

Assay [1] has as its target Tyrosine-protein kinase SYK (Homo sapiens) (UniProt P43405). Particulars: at 1 µM.
In assay [2] the target is T1, Tyrosine-protein kinase Tec (Homo sapiens) (UniProt P42680).
T1 sequence (whole entry): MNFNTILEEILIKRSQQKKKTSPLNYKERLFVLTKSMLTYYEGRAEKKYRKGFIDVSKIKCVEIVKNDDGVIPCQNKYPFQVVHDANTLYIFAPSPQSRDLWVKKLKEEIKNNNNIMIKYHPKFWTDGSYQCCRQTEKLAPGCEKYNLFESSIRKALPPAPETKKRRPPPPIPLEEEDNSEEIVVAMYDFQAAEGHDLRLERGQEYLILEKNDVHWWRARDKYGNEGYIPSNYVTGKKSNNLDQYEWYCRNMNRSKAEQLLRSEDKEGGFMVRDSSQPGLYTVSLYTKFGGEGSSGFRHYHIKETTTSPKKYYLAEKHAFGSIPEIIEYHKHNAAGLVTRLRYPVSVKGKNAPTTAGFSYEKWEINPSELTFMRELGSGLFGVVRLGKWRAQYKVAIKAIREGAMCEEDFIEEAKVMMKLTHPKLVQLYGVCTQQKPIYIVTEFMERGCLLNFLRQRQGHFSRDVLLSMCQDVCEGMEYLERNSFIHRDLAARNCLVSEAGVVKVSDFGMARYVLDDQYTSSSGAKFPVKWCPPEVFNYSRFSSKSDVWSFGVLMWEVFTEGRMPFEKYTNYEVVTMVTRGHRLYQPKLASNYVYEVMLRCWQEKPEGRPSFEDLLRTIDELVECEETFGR
As to conditions: at 0.1 µM.

Assay [3] addresses T1, Tyrosine-protein kinase Tec (Homo sapiens). As to conditions: at 1 µM.
The target of assay [4] is Angiopoietin-1 receptor (Homo sapiens) (UniProt Q02763). As to conditions: at 0.1 µM.
Chain of Angiopoietin-1 receptor (Homo sapiens) (Q02763 whole entry): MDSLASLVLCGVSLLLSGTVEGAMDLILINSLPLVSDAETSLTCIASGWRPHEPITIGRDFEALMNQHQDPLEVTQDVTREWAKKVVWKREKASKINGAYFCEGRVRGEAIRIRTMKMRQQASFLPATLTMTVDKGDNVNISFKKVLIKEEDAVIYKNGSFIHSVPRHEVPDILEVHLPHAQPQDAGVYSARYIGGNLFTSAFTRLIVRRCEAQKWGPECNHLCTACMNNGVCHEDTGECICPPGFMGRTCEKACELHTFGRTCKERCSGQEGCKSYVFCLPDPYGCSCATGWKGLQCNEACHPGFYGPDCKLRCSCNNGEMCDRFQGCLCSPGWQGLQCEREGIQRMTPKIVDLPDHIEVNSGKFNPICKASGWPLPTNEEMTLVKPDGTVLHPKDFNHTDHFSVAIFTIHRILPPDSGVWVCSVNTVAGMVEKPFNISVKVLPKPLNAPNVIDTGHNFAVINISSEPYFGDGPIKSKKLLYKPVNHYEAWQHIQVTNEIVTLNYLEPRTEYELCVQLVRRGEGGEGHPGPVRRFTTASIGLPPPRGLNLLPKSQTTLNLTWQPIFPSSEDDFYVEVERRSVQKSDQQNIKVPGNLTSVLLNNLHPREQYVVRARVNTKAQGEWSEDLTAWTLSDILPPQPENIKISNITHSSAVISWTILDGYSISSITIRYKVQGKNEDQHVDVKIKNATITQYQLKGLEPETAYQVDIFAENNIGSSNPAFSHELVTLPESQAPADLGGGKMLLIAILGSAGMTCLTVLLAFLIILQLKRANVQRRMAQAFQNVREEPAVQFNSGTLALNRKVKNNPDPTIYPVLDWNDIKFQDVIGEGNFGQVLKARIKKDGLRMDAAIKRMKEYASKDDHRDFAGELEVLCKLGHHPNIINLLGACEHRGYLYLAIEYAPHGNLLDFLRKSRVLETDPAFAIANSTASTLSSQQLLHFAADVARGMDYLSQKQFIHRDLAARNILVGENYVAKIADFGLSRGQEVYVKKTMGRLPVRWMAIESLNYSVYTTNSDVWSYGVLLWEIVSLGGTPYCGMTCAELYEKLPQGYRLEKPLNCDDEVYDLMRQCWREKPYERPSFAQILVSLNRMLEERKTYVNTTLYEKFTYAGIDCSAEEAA
Assay [5] shares this target. Particulars: at 1 µM.
For assay [6], the target named is T2, Non-receptor tyrosine-protein kinase TNK1 (Homo sapiens) (UniProt Q13470).
T2 sequence (whole entry): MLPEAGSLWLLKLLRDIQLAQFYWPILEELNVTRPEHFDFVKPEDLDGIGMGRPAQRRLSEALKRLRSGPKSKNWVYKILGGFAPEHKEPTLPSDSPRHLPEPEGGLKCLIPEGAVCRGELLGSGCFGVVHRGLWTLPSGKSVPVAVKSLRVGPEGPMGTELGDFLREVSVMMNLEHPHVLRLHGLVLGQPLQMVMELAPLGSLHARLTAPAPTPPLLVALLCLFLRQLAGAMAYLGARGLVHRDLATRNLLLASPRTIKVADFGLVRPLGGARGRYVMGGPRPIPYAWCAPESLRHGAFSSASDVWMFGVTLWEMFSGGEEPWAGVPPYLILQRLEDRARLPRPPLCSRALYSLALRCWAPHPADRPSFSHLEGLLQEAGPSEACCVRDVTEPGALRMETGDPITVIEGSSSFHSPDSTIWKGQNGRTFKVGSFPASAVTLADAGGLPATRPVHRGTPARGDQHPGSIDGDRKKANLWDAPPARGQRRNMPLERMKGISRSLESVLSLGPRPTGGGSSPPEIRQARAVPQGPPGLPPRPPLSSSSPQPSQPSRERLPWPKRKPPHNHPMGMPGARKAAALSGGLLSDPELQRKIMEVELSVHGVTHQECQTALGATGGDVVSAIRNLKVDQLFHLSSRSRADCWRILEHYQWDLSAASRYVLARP
As to conditions: at 0.1 µM.

Assay [7] has as its target T2, Non-receptor tyrosine-protein kinase TNK1 (Homo sapiens). As to conditions: at 1 µM.
Assay [8] deals with Activated CDC42 kinase 1 (Homo sapiens) (UniProt Q07912). As to conditions: at 0.1 µM.
Chain of Activated CDC42 kinase 1 (Homo sapiens) (Q07912 whole entry, looked up): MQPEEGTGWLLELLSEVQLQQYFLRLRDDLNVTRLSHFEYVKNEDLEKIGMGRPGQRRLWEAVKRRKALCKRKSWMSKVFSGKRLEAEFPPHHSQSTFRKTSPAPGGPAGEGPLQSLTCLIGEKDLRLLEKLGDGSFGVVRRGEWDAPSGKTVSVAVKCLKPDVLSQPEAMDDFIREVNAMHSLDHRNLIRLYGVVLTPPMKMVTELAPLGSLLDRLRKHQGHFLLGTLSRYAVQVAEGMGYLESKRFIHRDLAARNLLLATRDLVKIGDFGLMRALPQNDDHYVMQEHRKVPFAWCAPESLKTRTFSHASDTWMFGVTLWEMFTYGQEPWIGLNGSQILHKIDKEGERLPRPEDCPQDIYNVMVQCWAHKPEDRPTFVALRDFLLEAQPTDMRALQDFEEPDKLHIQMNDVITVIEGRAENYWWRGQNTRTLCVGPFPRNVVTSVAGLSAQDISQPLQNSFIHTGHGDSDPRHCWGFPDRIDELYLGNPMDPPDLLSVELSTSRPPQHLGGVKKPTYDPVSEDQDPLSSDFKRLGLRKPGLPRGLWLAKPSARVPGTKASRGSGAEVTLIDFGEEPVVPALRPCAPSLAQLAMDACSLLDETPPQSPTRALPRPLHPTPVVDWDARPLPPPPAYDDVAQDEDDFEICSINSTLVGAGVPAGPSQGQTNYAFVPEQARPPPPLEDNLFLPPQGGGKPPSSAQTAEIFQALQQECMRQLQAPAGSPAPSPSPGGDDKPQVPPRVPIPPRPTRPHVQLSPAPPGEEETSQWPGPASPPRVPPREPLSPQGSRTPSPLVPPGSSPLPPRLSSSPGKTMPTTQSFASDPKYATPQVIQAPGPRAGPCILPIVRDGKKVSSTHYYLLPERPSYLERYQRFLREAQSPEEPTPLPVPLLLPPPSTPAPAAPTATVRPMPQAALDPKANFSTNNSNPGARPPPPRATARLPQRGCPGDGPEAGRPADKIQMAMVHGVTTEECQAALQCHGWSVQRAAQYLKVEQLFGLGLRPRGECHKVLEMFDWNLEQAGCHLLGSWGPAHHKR
For assay [9] the target is unchanged. As to conditions: at 1 µM.
Assay [10] addresses High affinity nerve growth factor receptor (Homo sapiens) (UniProt P04629). Particulars: at 0.1 µM.
The target is the same in assay [11]. Particulars: at 1 µM.
The target of assay [12] is BDNF/NT-3 growth factors receptor (Homo sapiens) (UniProt Q16620). As to conditions: at 0.1 µM.
Assay [13] shares this target. Particulars: at 1 µM.
In assay [14] the target is NT-3 growth factor receptor (Homo sapiens) (UniProt Q16288). Particulars: at 0.1 µM.
Chain of NT-3 growth factor receptor (Homo sapiens) (Q16288 32-839 limits assumed): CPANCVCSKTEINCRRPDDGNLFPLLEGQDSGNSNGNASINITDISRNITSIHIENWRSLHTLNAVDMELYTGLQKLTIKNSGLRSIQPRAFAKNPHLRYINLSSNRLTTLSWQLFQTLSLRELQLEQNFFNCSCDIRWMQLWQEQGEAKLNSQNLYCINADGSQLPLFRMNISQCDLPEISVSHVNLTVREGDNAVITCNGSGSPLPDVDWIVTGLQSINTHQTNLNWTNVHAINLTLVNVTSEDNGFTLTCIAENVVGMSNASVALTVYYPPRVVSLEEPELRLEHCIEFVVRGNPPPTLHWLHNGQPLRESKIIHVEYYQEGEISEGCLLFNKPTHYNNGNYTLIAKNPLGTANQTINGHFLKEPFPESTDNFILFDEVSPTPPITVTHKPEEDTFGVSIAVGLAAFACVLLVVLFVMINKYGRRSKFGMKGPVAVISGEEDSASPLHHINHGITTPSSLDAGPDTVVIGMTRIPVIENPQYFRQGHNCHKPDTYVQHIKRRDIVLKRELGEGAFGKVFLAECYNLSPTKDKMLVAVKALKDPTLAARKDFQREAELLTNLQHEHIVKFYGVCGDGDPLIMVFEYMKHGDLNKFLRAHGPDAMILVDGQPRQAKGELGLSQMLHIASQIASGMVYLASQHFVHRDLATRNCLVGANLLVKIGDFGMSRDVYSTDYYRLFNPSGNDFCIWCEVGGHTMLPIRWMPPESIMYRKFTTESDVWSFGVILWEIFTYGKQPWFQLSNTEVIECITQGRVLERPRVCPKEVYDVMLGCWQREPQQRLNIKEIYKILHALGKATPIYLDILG
For assay [15] the target is unchanged. As to conditions: at 1 µM.
For assay [16], the target named is T3, Tyrosine-protein kinase TXK (Homo sapiens) (UniProt P42681).
T3 sequence (whole entry): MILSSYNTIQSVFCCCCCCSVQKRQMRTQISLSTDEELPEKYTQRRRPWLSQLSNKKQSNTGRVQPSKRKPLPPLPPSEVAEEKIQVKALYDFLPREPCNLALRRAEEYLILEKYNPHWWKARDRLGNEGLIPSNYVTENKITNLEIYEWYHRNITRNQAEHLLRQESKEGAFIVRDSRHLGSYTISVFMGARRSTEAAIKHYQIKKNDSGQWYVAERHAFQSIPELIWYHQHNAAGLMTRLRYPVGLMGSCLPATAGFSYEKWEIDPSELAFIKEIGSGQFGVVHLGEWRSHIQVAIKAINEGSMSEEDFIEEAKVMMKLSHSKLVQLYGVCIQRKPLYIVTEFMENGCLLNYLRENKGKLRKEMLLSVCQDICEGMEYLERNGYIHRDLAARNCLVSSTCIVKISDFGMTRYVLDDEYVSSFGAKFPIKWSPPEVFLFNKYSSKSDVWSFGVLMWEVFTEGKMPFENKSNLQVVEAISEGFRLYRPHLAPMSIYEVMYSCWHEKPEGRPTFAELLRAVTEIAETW
Particulars: at 0.1 µM.

The target of assay [17] is T3, Tyrosine-protein kinase TXK (Homo sapiens). As to conditions: at 1 µM.
Assay [18] has as its target Non-receptor tyrosine-protein kinase TYK2 (Homo sapiens) (UniProt P29597). Particulars: at 0.1 µM.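 Also: each value is a mean of the inhibition readings.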
In assay [19] the target is T4, Dual specificity protein kinase TTK (Homo sapiens) (UniProt P33981).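 Also: reported figures are mean TTK inhibition at 1 µM.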
T4 sequence (whole entry): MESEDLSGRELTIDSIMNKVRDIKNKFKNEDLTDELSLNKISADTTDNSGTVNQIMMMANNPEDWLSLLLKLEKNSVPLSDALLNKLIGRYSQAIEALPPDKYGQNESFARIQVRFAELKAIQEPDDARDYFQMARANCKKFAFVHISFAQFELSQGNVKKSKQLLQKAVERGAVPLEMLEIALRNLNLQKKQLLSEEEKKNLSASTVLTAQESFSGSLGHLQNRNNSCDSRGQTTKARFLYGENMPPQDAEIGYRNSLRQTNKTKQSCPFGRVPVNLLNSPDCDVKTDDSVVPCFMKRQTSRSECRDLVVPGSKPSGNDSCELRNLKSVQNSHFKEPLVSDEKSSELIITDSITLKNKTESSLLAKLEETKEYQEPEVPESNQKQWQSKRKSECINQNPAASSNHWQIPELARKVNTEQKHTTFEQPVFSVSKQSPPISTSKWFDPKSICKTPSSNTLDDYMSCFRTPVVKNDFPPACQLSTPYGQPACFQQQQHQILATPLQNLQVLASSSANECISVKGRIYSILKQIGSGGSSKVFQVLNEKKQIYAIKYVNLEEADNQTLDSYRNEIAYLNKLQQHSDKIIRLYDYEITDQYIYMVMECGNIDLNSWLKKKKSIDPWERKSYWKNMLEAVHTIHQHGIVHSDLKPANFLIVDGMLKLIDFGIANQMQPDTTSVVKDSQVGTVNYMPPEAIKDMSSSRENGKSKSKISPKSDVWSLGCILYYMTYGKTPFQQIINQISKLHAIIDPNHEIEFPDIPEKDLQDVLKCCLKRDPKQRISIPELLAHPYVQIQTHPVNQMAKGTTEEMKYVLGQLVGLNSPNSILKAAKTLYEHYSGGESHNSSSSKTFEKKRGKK
As to conditions: at 1 µM.

For assay [20], the target named is T5, Aurora kinase A (Homo sapiens) (UniProt O14965).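 Also: each reported value is a mean percent inhibition of Aurora-A.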
T5 sequence (whole entry): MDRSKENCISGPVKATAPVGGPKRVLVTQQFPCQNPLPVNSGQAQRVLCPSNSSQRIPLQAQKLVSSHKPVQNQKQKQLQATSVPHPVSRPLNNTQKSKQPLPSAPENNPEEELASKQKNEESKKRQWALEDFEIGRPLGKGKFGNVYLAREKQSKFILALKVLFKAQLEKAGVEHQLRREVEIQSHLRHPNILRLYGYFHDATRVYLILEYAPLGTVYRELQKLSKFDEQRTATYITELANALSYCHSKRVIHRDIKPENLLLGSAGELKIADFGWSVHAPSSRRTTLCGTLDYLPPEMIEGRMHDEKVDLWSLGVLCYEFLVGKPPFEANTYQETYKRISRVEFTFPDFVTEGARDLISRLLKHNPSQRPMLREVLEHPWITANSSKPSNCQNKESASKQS
As to conditions: at 0.1 µM.

Chain of High affinity nerve growth factor receptor (Homo sapiens) (P04629 33-796 limits assumed): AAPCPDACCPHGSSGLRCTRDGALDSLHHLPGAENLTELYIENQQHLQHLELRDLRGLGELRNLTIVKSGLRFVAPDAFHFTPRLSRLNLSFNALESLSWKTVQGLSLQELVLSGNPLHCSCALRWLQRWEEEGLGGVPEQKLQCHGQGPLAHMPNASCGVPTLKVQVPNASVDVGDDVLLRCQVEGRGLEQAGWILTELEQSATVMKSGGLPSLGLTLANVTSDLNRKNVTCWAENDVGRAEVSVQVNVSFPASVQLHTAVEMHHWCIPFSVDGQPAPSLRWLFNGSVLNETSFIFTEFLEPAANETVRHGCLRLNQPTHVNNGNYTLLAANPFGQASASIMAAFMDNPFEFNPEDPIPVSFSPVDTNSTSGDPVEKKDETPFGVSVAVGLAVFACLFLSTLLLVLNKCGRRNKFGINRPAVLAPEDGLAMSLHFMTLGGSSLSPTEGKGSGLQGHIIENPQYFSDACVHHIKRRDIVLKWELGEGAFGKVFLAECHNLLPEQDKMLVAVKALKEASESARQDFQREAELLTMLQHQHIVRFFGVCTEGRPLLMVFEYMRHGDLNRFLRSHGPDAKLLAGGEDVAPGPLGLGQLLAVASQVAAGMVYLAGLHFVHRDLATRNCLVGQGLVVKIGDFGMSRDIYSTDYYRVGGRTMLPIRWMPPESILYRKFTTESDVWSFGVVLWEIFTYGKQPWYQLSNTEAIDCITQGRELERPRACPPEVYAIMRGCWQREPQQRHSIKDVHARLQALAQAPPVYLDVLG
Chain of Non-receptor tyrosine-protein kinase TYK2 (Homo sapiens) (P29597 whole entry): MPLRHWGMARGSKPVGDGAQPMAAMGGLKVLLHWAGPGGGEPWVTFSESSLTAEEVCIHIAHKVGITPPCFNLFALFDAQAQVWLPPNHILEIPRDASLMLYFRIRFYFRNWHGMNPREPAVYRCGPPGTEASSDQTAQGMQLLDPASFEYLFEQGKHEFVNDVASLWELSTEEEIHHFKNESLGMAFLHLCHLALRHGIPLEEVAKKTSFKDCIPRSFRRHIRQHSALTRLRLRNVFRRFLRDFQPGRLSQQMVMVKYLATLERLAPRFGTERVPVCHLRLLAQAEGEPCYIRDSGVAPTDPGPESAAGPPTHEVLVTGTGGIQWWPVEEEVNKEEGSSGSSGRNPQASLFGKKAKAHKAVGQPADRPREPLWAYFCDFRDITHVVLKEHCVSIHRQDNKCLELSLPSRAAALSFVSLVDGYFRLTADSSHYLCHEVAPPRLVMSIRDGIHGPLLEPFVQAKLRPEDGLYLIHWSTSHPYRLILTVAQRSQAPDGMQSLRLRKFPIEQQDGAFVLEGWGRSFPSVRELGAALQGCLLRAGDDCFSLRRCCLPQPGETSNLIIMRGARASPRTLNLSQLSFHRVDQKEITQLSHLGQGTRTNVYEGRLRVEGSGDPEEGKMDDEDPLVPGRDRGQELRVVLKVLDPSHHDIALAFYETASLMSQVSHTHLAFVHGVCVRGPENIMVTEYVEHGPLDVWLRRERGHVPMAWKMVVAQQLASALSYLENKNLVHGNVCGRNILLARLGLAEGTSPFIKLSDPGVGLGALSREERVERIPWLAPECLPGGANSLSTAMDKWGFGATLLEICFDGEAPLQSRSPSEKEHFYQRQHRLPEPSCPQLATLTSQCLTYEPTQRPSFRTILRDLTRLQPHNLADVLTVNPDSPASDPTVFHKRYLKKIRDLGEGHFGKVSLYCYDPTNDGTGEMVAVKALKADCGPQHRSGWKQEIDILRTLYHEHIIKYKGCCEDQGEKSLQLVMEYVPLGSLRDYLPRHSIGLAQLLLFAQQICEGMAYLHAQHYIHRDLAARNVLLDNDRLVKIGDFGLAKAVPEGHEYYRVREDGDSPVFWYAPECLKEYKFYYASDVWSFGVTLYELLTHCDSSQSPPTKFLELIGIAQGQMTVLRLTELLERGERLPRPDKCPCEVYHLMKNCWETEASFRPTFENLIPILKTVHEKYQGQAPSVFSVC

Turning to `NS(=O)(=O)c1ccc(-c2ccc3c(NC(=O)C4CC4)n[nH]c3c2)cc1`, the inhibition in [1] was -2.49%; in assay [2], 4.93%; in [3], 10.3%; in [4] it was 1.08%; in assay [5] it was 6.97%; in assay [6] it was 2.11%. Besides, the inhibition in assay [7] worked out at 4.7%; in [8], 1.28%; in assay [9] it was 1.95%; in assay [10], 3.82%; in [11] it was 0.03%; in [12] it was 0.8%. Moreover, the inhibition in [13] is 5.39%; in assay [14] it was 2.06%; in assay [15] it was 9.04%; in [16] it was 3.28%; in assay [17], 4.88%; in [18], -5.6%. For the same compound, the figures for the inhibition in assay [19] and in assay [20] were 7.86% and 3.44%, respectively.

As to `COc1cc(C=NNc2ncnc3c2cnn3Cc2ccccc2)ccc1O`, the inhibition was -4.26% in assay [1]; -0.99% in assay [2]; 16.4% in assay [3]; 3.65% in assay [4]; 31.7% in assay [5]; -2.22% in assay [7]. Further, the inhibition in assay [8] was -1.7%; in assay [9], 0.03%; in assay [10] it was -2.9%; in assay [11], 2.96%; in assay [12] it was 0.74%; in assay [13], 23.4%. In addition, the inhibition was 0.17% in [14]; 14% in assay [15]; 1.55% in assay [16]; 19.6% in assay [17]; 3.47% in assay [18]; 3.09% in [19]. Further, the inhibition in assay [20] was 2.88%.

Turning to `NC(=O)c1sc(-n2cnc3cc(C(F)(F)F)ccc32)cc1OCc1ccccc1Br`, the inhibition was 1.46% in [1]; 1.68% in [2]; 3.28% in assay [3]; 2.07% in [4]; 3.72% in assay [5]; 1.72% in [6]. Further, the inhibition is 5.51% in assay [7]; 0.49% in assay [8]; 1.45% in assay [9]; -0.62% in [10]; -0.05% in [11]; 3% in assay [12]. In addition, the inhibition in [13] was 1.49%; in assay [14], 1.41%; in [15], 2.25%; in assay [16] it was 1.4%; in assay [17] it was 3.45%; in assay [18], 0.53%. The results for the inhibition in assay [19] and in assay [20] were 3.54% and 1.18%, respectively.
